# Test results published in the supplement of paper PMC4166925.
# ± gives the standard deviation of the averaged measurements. In all, about 33,000 sequences were measured (“E-score (dimensionless, -0.5 to 0.5)”: median about -0.049, highest 2% from about 0.37 on). For the sample, the highest values were picked, then their nearest neighbours and some sequences at random.
# Tested on: T1, PmTbr T-box DNA-binding domain (GST fusion)
# T1 sequence: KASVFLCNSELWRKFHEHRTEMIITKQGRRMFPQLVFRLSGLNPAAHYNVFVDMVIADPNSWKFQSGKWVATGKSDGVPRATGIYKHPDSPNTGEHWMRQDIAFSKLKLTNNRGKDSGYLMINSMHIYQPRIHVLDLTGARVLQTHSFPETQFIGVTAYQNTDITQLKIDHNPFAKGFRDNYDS
# Test: PBM E-score of 8-mer (E-score (dimensionless, -0.5 to 0.5)); Tbr is Tbrain of the sea star Patiria miniata (Pm) or the sea urchin Strongylocentrotus purpuratus (Sp); higher = stronger binding preference
# Details: the construct has about 5 more residues each side
# Method: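 Universal protein-binding microarray (Agilent AMADID 016060, 60-bp probes with a 35-bp variable region) incubated with 200 nM GST-fused Patiria miniata Tbr T-box DNA-binding domain (residues 272-466) in PBS pH 7.5. Scored for every ungapped 8-mer (given with its reverse complement) by the Universal PBM Analysis Suite as E-score (modified Wilcoxon-Mann-Whitney enrichment, range -0.5 to 0.5; >0.45 counts as bound) and Z-score of median probe intensity. Two replicate arrays (datasets 1 and 2).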
# 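Also: 200 nM protein in PBS on universal arrays averaged over duplicate arrays.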
row,Sequence,PBM E-score of 8-mer
1,GGTCACAA,0.212 ± 0.048
2,CACTAGGG,-0.15 ± 0.031
3,ATCTCACA,0.372 ± 0.021
4,ACAGTGTG,0.324 ± 0.025
5,GCAAAGGA,-0.229 ± 0.021
6,CTCGAAGC,-0.0159 ± 0.011
7,AGATAGTC,-0.0975 ± 0.03
8,AAGATCTC,0.061 ± 0.054
9,GCGACACC,0.462 ± 0.011
10,AGCGTCCT,-0.167 ± 0.046
11,GGGTGGCA,0.322 ± 0.024
12,CCAGGTGC,0.379 ± 0.014
13,TTGAGCAA,-0.0163 ± 0.022
14,GATCGCAA,0.244 ± 0.013
15,ATCACTTA,0.194 ± 0.042
16,GTTTCACA,0.36 ± 0.027
17,CCTAATAG,-0.122 ± 0.052
18,ATCACATA,0.297 ± 0.028
19,GTCCAGGA,-0.195 ± 0.049
20,ACACTTTG,0.404 ± 0.014
21,CGGGTGCC,0.247 ± 0.024
22,AAGTGCCC,-0.143 ± 0.0036

row,Sequence,PBM E-score of 8-mer
1,CTACCAGA,-0.1381 ± 0.0011
2,AGTGCTAA,0.421 ± 0.012
3,CTCCCGTA,-0.1898 ± 0.001
4,CTTGACCC,-0.326 ± 0.035
5,GGTGCGGA,0.405 ± 0.015
6,ACGCGTGC,0.14 ± 0.034
7,ACACCACT,0.254 ± 0.012
8,GATAACGC,0.246 ± 0.0034
9,ACCGACCC,0.00535 ± 0.068
10,CGCTCACC,0.0475 ± 0.083
11,ACCACCAT,0.1243 ± 0.0012
12,AGCGAACA,0.0494 ± 0.02
13,CTTCTCAC,0.365 ± 0.01
14,AAGGTGTC,0.4879 ± 0.0035
15,CACCTGCA,0.4 ± 0.0099
16,ATGACAAA,-0.0227 ± 0.073
17,CACCTTAA,0.385 ± 0.011
18,ATGTGACG,0.31 ± 0.02
19,AATTCACG,0.365 ± 0.0071
20,ATTCGCAA,0.298 ± 0.027
21,CGTTAACC,0.0384 ± 0.0052
22,TAGGTTAA,-0.216 ± 0.0052

row,Sequence,PBM E-score of 8-mer
1,GAGACAGC,0.0107 ± 0.051
2,AACACGTA,0.34 ± 0.024
3,AGTATAAT,-0.0999 ± 0.092
4,CTCTCACC,0.383 ± 0.0077
5,GTTGATCA,0.0616 ± 0.0014
6,ATAACCAA,-0.112 ± 0.038
7,CAATCGCG,0.269 ± 0.026
8,ACACATAA,0.251 ± 0.0089
9,ACTTCGAC,0.14 ± 0.024
10,CGAGTGCG,0.225 ± 0.033
11,GACACTGA,0.157 ± 0.016
12,CTCGACAC,0.387 ± 0.029
13,GTATCCAC,0.0223 ± 0.03
14,CAACTGTG,0.231 ± 0.015
15,GGCGAGCA,-0.102 ± 0.048
16,GAAACCGA,-0.0132 ± 0.073
17,AAATGGCC,-0.316 ± 0.0079
18,AGGCTTGG,-0.2 ± 0.011
19,AACCTCAG,-0.26 ± 0.042
20,ATTAGGTA,-0.131 ± 0.0089
21,AGCGGGTG,0.308 ± 0.017
22,AGCCATAG,-0.0194 ± 0.015

row,Sequence,PBM E-score of 8-mer
1,CGAGTGTC,0.294 ± 0.018
2,CCTCACCA,0.141 ± 0.045
3,TCTGGAAA,-0.131 ± 0.019
4,AGTGCTAG,0.358 ± 0.0077
5,AACAGGTG,0.4042 ± 0.00081
6,AAAGTGTC,0.4215 ± 0.0027
7,GCACCAGA,-0.03 ± 0.061
8,GAACTGGA,-0.175 ± 0.037
9,TAGTGAGA,0.278 ± 0.022
10,GCTCGCAC,0.42 ± 0.025
11,CACCTCTC,0.419 ± 0.023
12,AAAGTGGT,0.106 ± 0.042
13,CGTGCCAA,0.324 ± 0.0048
14,GCTACAGC,-0.2 ± 0.12
15,CGCGAAAA,0.359 ± 0.019
16,AAACCTGT,0.0415 ± 0.013
17,ACGTCGAC,0.115 ± 0.035
18,AAAAGGTC,-0.0764 ± 0.033
19,GCACGTGC,0.2695 ± 0.0011
20,AAAGTGAT,0.299 ± 0.012
21,AAATGGGC,0.0759 ± 0.0097
